# Out of some 38,000 compounds screened, about 1,200 (3.2%) showed an effect of 50% or more. The median lay at about -58%. For the sample, strong results were picked, then their nearest neighbours and some compounds at random.
# Tested on: Plasmodium falciparum
# Assay: Calibr Malaria Delayed Death Assay SOP
# Assay type: functional, organism-based
# Parameters: scale not given: in the data most compounds retested in dose-response had high values
# Conditions: concentration 4.99e-06 (unit not given; other assays of the set use mol/L)
row,SMILES,Percent Effect [%]
1,O=C(O)C(F)(F)F.O=S(=O)(C1CC1)N1CCO[C@H]2[C@H](Oc3cccnc3)CC[C@@H]21,-58.06
2,CCCN(C)CC1CCN(c2ccc(Br)c(C)n2)C1 (stereo not drawn),72.9
3,COc1ccc(CN2CCCC2)cc1Oc1cccc(C#N)n1,41.79
4,CCOCC(=O)NCCc1nc(C2CC2)cc(C(F)(F)F)n1,-127.5
5,CCc1[nH]c2c(CNc3cncc(C(=O)OC)n3)cc(C)cc2c1C,-28.2
6,COc1ccccc1CN1CCCC(n2cccn2)C1 (stereo not drawn),31.44
7,CCS(=O)(=O)N1CCc2ccc(NC(=O)NC(C)(C)C)cc21,-106.6
8,Cc1cc(C2CCCN(Cc3nnc(Cc4ccccc4)o3)C2)n[nH]1 (stereo not drawn),-117.5
9,CN1CCN(c2ccccc2CNC(=O)Cc2ccccc2F)CC1,75.84
10,Cc1n[nH]c(C)c1-c1cc(-c2ccc[nH]2)nc(N)c1C#N,-191.7
11,CC(O)CCN(C)C(=O)Nc1cccc(F)c1 (stereo not drawn),-108.7
12,FC1(F)CCN(Cc2ccncc2)CC12CCN(c1cccnc1)C2.O=C(O)C(F)(F)F.O=C(O)C(F)(F)F.O=C(O)C(F)(F)F (stereo not drawn),15.13
13,CC(C)N(C)Cc1cnc2n1CCN(C(=O)c1cccs1)C2,60.68
14,Cc1ccc(CN2Cc3nccn3CC(Cn3cncn3)C2)s1.O=C(O)C(F)(F)F (stereo not drawn),-180.8
15,CC(C)(C)c1cn2c(n1)C(CNCc1ccccn1)CCC2 (stereo not drawn),92.56
16,CCC(=O)NC(c1cccnc1)c1cc(C)ccc1C (stereo not drawn),-105.8
17,COc1ccccc1N1CCN(C(=O)CCc2nncn2C)C(C)C1 (stereo not drawn),-70.09
18,c1coc(CN2CCO[C@@]3(CCC[C@@H]3COCc3nccs3)C2)c1,10.79
19,CCc1nc(C)c(CC(=O)N2CCC3(CC2)OCCCC3OC)c(=O)[nH]1 (stereo not drawn),-118.2
20,Cn1cnc(S(=O)(=O)N2C[C@@H]3CC[C@H](C2)N(Cc2ccccn2)C3)c1,-132.7
21,CC(=O)N1CCC(NCc2cccnc2N(C)Cc2ccccc2)CC1,-58.67
22,CCC(C)N1CCc2nc(N3CCCC3)nc(NC(C)C)c2C1 (stereo not drawn),77.92
23,CCC[C@H]1CN(S(=O)(=O)c2cc(C)ccc2C)C[C@@H]1N,67.41
24,Cc1cc(C)n(Cc2ccc(-c3noc(C(=O)NCCO)n3)cc2)n1,-66.65
25,COc1ccccc1C(C)(C)NCc1ccc(C)o1,77.27

row,SMILES,Percent Effect [%]
1,CCc1ccc(CN2C[C@@H]3OCCN(c4ccnc(N(C)C)n4)[C@@H]3C2)o1.O=C(O)C(F)(F)F,5.976
2,CC[C@@]1(O)CCN(c2ncc(Cl)cc2F)C[C@H]1O,-98.16
3,CC(c1ccc(Cl)cc1)N1CCN(CCS(C)(=O)=O)CC1 (stereo not drawn),-44.52
4,O=C(CCNS(=O)(=O)c1ccc(F)cc1)NCc1ccoc1,-96.77
5,CN(C)CC1(O)CCCN(Cc2ccccc2OCC(=O)N(C)C)C1 (stereo not drawn),-89.01
6,COc1ccc(CNCC2CCN(c3ccccc3OC)C2)cc1O (stereo not drawn),21.41
7,COc1ccc(OC)c(C(C)NS(=O)(=O)c2cn(C)nc2C)c1 (stereo not drawn),-72.91
8,COCCn1ccnc1C1CCCN(c2cc(OC)nc(N)n2)C1 (stereo not drawn),-62.62
9,O=C(Nc1cnc(Oc2ccccc2)nc1)C1CC1,-34.92
10,CN1CC(=O)N(c2ccccc2)CC12CCN(C(=O)CC1CC1)C2.O=C(O)C(F)(F)F (stereo not drawn),-38.66
11,CC(C)c1n[nH]c(C2CN(C(=O)c3cc(C(N)=O)cs3)CCO2)n1 (stereo not drawn),-7.804
12,CN1CCC(N(C)C(=O)Nc2ccc(Cl)cc2)CC1,-68.4
13,Cc1noc(C)c1CS(=O)(=O)CC(=O)N1CCc2sccc2C1,-29.06
14,CNC(=O)CNC(=O)Nc1cc(-c2ccccc2)ns1,-97.73
15,COC(C)Cc1nc(-c2cnn3c(C)cc(C)nc23)no1 (stereo not drawn),-0.05951
16,COc1c(C)cnc(CNC(=O)c2cnc3onc(C)c3c2)c1C,-29.67
17,c1coc(-c2nnc(CN(Cc3cccs3)CC3CCCO3)o2)c1 (stereo not drawn),-56.15
18,CN(C)c1nc2sc(C(=O)N3CCNC(=O)CC3)cc2s1,-35.45
19,Cc1ccc(-c2cc(C(F)(F)F)nc(N3CCOCC3)n2)s1,-16.11
20,Cc1cc(C)n(C2CN(CCc3ccncc3)C2)n1,-117
21,Cc1cccc(C(=O)N2CC[C@@H]3CN(c4ncccn4)CCO[C@@H]3C2)c1,3.612
22,CC(NCC1CCN(CCO)CC1)c1ccc(OC(F)(F)F)cc1 (stereo not drawn),93.49
23,CCOC(=O)[C@H]1[C@@H](O)C(=O)N(C)C12CCN(S(=O)(=O)CC)CC2,-82.82
24,c1ccc(-c2cc(CN3CCCCCC3c3ccco3)on2)nc1 (stereo not drawn),-88.84
25,CCC(CO)N(Cc1ccc(C(=O)O)cc1)Cc1ccsc1 (stereo not drawn),-80.76

row,SMILES,Percent Effect [%]
1,Cc1cnn(C2CN(CC(=O)NCc3ccccn3)C2)c1,-188.5
2,CC(Cn1cccn1)NC(=O)N1CCN(Cc2cccnc2)CC1 (stereo not drawn),-145.3
3,CC(NCC1CCN(CCO)CC1)c1ccc(C(F)(F)F)cc1 (stereo not drawn),88.54
4,O=C(Nc1nccs1)c1csc(NC2CCCC2)n1,-183.6
5,O=C(NC[C@H]1CCCC[C@H]1O)c1cccc2[nH]c(-c3cccs3)nc12,-57.07
6,CC(C)Oc1ncnc2c1CCN(Cc1ccc(F)cc1)CC2.O=C(O)C(F)(F)F,69.87
7,O=C(c1ccon1)N1CCN(c2ccncc2Cl)CC1,-22.81
8,COc1ccc(S(=O)(=O)N2Cc3c(CN(C)C)nn(C)c3C2)cc1.O=C(O)C(F)(F)F,40.82
9,CCn1cnnc1CNC(=O)NC(C)c1ccc(Cl)s1 (stereo not drawn),-29.19
10,CCCN(C)CC1CCN(c2ncc(Br)cn2)C1 (stereo not drawn),-74.37
11,Nc1nc2c(c(NC(=O)Nc3ccc(Cl)c(Cl)c3)n1)CCCC2,-65.1
12,Cc1nc(CNC(=O)Nc2cc(F)ccc2OC(F)F)no1,-136.5
13,COCCSCC(=O)NCc1ccc(N(C)C)cc1,-84.72
14,O=C(CNC(=O)C1(c2ccc(F)cc2F)CCC1)Nc1cccnc1,-130.4
15,CCc1ccc(CNC(=O)Cn2ccc3sccc3c2=O)cc1,-94.67
16,O=C(O)C(F)(F)F.O=C(O)C(F)(F)F.O=C1NC2(CCN(Cc3ccoc3)CC2)CC1c1ccncc1 (stereo not drawn),-15.5
17,CS(=O)(=O)N1C[C@@H]2COC[C@]2(COCC(=O)N2CCCC2)C1,-14.15
18,COc1ccc(Cn2c(Cc3c(C)n[nH]c3C)n[nH]c2=O)cc1,-40.64
19,O=C(NC1CCN(CC2CCCC2)C1)N1CCC(OCC2CC2)CC1 (stereo not drawn),63.12
20,Cc1cccc2nc(CNCc3cccc4c3OCCCO4)cn12,46.47
21,COc1c(C)cnc(CN2CCC(N(C)C(C)C(N)=O)CC2)c1C (stereo not drawn),77.51
22,Cc1cc(C)n(C2CN(CC(=O)N(C)Cc3ccc(C)o3)C2)n1,-1.347
23,O=C(O)C(F)(F)F.O=C1CCCN1Cc1nnc2n1CCN(Cc1ccoc1)CC2,-13.9
24,O=C(O)C(F)(F)F.O=C(O)C(F)(F)F.O=C(O)C(F)(F)F.c1cc(CN2CCCC23CCCN(Cc2ccoc2)C3)ccn1 (stereo not drawn),-115.9
25,CCc1cnc(N2C[C@@H]3[C@@H](C(=O)N(C)C)CCS(=O)(=O)[C@@H]3C2)nc1,-56.54

row,SMILES,Percent Effect [%]
1,Nc1cc(-c2cc(O)cc(C(=O)O)c2)c2cc[nH]c2n1,-8.693
2,O=C(CCCn1cnc2ccccc2c1=O)Nc1nc[nH]n1,-6.042
3,CN1CCC(N(Cc2ccco2)S(=O)(=O)c2ccc(Br)cc2Cl)CC1,73.43
4,Cc1noc(C)c1C(C)NC(=O)N1CCN(c2cccs2)CC1 (stereo not drawn),-38.18
5,O=C(NCc1cccnc1N1CCc2ccccc2C1)c1cc(=O)[nH][nH]1,-96.6
6,CN1CCC2(CC1)C(=O)N(c1cccnc1)c1ccc(F)cc12.Cl,58.26
7,Cc1cnc(NC(=O)C(C)Oc2ccc3c(c2)OCO3)s1 (stereo not drawn),-125.5
8,COCCOCC(=O)Nc1ccnn1-c1ccc(Cl)cc1,-102.7
9,Cc1[nH]c(=O)[nH]c(=O)c1CN1CCCC(CCc2ccccc2F)C1 (stereo not drawn),-31.73
10,CNc1cc(C)nc(-c2cc(NC)nc3[nH]ccc23)n1,49.01
11,CNc1cc(C)nc(NCc2cc(C)cc3c(C)c(C)[nH]c23)n1,91.83
12,Cc1ccc2c(n1)N(CCn1cccn1)CCN(S(C)(=O)=O)C2.O=C(O)C(F)(F)F,-106
13,Cc1nc(CCN)cc(N2CCOc3ccc(Cl)cc3C2)n1,34.3
14,COc1ccc(-c2cc(C3(O)CCOC(C)(C)C3)on2)cc1 (stereo not drawn),-20.9
15,O=C1CC2(CCN(CCCO)CC2)CN1Cc1ccc(F)c(F)c1,-28.18
16,C[C@@H]1CN(C(=O)CCN2CCCC2)CC[C@@]1(O)C1CCOCC1,-34.11
17,O=S(=O)(NCCN1CC=CC1)c1ccc(Cl)cc1,75.13
18,c1csc(CN2CCCN(c3ccc(Cn4ccnc4)cn3)CC2)c1,-41.75
19,CN1CCNC(=O)C1CC(=O)NCCc1cnn(-c2ccccc2)c1 (stereo not drawn),-54.63
20,CN(CC1(CO)CCCC1)C(=O)c1cc(COc2ccccc2F)[nH]n1,-12.3
21,Cc1ccc(S(=O)(=O)Cc2nnc(C)n2C)cc1,-134.3
22,CN(C)CCOCC1CN(Cc2cccs2)Cc2ccnn2C1.O=C(O)C(F)(F)F.O=C(O)C(F)(F)F.O=C(O)C(F)(F)F (stereo not drawn),62.34
23,COc1ccc(Cl)cc1-c1nc(N)nc(N(C)C)n1,-104.8

# — ChEMBL document CHEMBL3988442, “University of Dundee, Small-Polar-MMV Screening Library” (2021)
